# From PubChem BioAssay
# Hits are enriched below; roughly 17% of the tested compounds scored in any of these assays.
# DT40 TDP1 CPT – growth inhibition of DT40 Tdp1-/-;hTDP1 cells with camptothecin (screen for TDP1 inhibitors); Potency, µM (doses to about 46.2 µM), inactives show at the highest dose activity change, negative = growth inhibition, hits mostly inhibitors; 12% of 420,000 active; AID 686979; chicken DT40 Tdp1-/-;hTDP1 cells + 20 nM CPT, ATP luminescence, 48 h; also: % is scaled to controls: 0 for no effect and ±100 for the full control effect; nearly all actives have a fitted effect of over 55% in size
#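 Cell growth measured by CellTiter-Glo luminescence after a minimum 48 h, 37 C compound exposure with 20 nM CPT in Tdp1-knockout DT40 cells stably expressing hTDP1, seeded 400/well; qHTS titration format.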
# ClpP mod – qHTS Assay for Activators of ClpP; Potency, µM (top dose mostly 57.5 µM), for inactives: at the top dose activity change, negative = active; purified B. subtilis ClpP, FRET peptide cleavage, 20 min; ATP-dependent Clp protease proteolytic subunit (Bacillus subtilis (strain 168)), P80244; 1.9% of 340,000 active; active = well fitted falling curve with a large enough effect; inconclusive = small, poorly fitted or top-dose-only effect; inactive = no such curve, though single readings can be large or run the other way; also: the source files actives as falling curves though it sought activators and does not explain the sign; nearly all actives have a fitted effect of over 65% in size
# Target sequence (P80244 whole entry, looked up): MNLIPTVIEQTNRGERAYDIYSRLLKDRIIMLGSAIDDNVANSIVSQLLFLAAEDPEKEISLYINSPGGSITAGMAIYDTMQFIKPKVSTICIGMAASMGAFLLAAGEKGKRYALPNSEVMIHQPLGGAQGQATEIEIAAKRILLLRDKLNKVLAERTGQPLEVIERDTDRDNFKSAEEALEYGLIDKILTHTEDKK
#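 ClpP 10 microg/mL final, pH 8 Tris/KCl buffer with BSA, glycerol, Tween-20; compound pinned in; FRET-FV substrate; RT 20 min; Ex320/Em430; ΔFRET vs ADEP 5.8 microM, DMSO, no enzyme.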
# DT40 TDP1 no CPT – qHTS for Inhibitors of human tyrosyl-DNA phosphodiesterase 1 (TDP1): qHTS in cells in absence of CPT. Potency, µM (doses to about 46.2 µM), for the others: at the highest dose activity change, negative = growth inhibition, usual class: inhibitors. AID 686978, 2013. 15% of 420,000 active. DT40 Tdp1-/- hTDP1 cells, no CPT, ATP luminescence, 48 h; also: % is scaled to controls: 0 for no effect and ±100 for the full control effect; nearly all actives have a fitted effect of over 55% in size
#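 Compound effects on proliferation are scored in DT40 Tdp1-/-;hTDP1 cells in the absence of CPT. ATP levels (CellTiter-Glo luminescence) are recorded after a ≥48 hr, 37 °C incubation.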
# TDP1 inh – inhibitors of human tyrosyl-DNA phosphodiesterase TDP1. Potency, µM (titrated, usually from 130 µM), for inactives: top-dose activity change, negative = inhibition, most hits filed as inhibitors. Q9NUW8. recombinant TDP1, AlphaScreen DNA substrate cleavage. 0.28% of 350,000 active; also: % is scaled to controls: 0 for no effect and ±100 for the full control effect; nearly all actives have a fitted effect of over 40% in size
#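 E. coli-derived human Tdp1, 1 nM final. Cpd preinc 15 min RT; substrate 15 nM final, 5 min RT; AS bead mix 10 ug/ml final, 10 min RT. Signal loss = tyrosine-FITC cleavage. No-enzyme wells = max signal.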
# Active calls of the source: *; ? = inconclusive; · = no result shown; ! = not confirmed by another sample; [ ] = remark or other dose. Unless noted, calls follow the shape of the dose curve; as a rule, active = well fitted curve in the direction sought with a large enough effect; inconclusive = small, poorly fitted or top-dose-only effect, or another doubt; inactive = no such curve, though single readings can be large; an effect the other way counts as inactive or inconclusive. Potency is read from the fitted curve at half-maximal effect.
SMILES,DT40 TDP1 CPT,ClpP mod,DT40 TDP1 no CPT,TDP1 inh
COc1ccc(NC(=O)N2CCCC3(CCN(C(=O)c4ccncc4)CC3)C2)cc1,-5.4%,·,-3.0%,·
O=C(CSCc1ccc(Cl)cc1)N/N=C/c1ccccc1,-20.8%,-5.0%,-19.4%,0.5%
COc1ccc(S(=O)(=O)N(Cc2ccccc2)c2ccccc2C(=O)Nc2ccccc2C(=O)NCc2ccco2)cc1,?,22.4µM*,5.8µM*,2.3%
CCc1ccccc1NC(=O)CSc1nc2c(oc3ccccc32)c(=O)n1-c1ccccc1,23.1µM*,-9.3%,18.4µM*,0.0%
Cc1csc(=O)n1CC(=O)OCC(=O)c1ccc(Br)cc1,-2.1%,1.0%,-14.4%,·
Cc1ccc(OCC(=O)c2cc(C)n(Cc3cccs3)c2C)c([N+](=O)[O-])n1,6.51µM*,?,5.8µM*,5.4%
O=C(Nc1ccn(CCCNCCCN2CCCC2=O)c(=O)n1)OCc1ccccc1,-18.5%,0.7%,-11.5%,·
Cc1c(Cl)cccc1NC(=O)CCOc1ccccc1,?,-1.6%,?,0.4%[12.3 µM]
O=c1nc2ccccc2c2n1C[C@H](CN1CCN(c3ccccc3)CC1)N2,6.1%,·,4.3%,13.1%
CCOC(=O)c1[nH]c2c(c1Cc1ccccc1C)C(=O)CC(c1ccccc1)C2 (stereo not drawn),?,-1.9%,?,0.0%
CC1CCN2c3ccccc3CC3(C(=O)OC(C)(C)OC3=O)C2C1 (stereo not drawn),?,4.0%,10µM*,1.5%
Cc1cccc(NC(=O)C2CCN(c3cnccn3)CC2)c1,-9.7%,-20.8%,-4.1%,-2.3%
CCn1c(=N)c(C(=O)NC2CCCC2)cc2c(=O)n3ccccc3nc21,0.8%,4.1%,2.7%,·
Cc1ccc(CNC(=O)C(C)n2ccc3cc(S(=O)(=O)N4CCCC4)ccc32)cc1 (stereo not drawn),?,-5.3%,0.461µM*,5.6%
CC(C)N1C(=O)/C(=C\c2nc3ccccc3c(=O)n2-c2ccccc2)c2ccccc21,23.1µM*,0.7%,16.4µM*,10.7%
CCN(CC)CCCNc1oc(-c2ccccc2[N+](=O)[O-])nc1C#N,-2.4%,-29.3%,-4.9%,0.0%
CC(=O)Nc1ccc(CCNC(=O)c2ccc3ccccc3c2O)cc1,-20.4%,25.1µM*,?,·
CC1(CC(=O)N/N=C/c2ccc(-c3ccc(C(=O)O)cc3)o2)OCCO1,5.7%,?,-12.3%,-5.1%
CCCCCc1cc(=O)oc2c(C(CCN3CCCC(C)C3)c3ccc(N(C)C)cc3)c(OC)cc(OC)c12 (stereo not drawn),?,12.0%,23.1µM*,10.7%
Cc1cccc2cc(C#N)c(NCCNC(=O)COc3ccccc3)nc12,?,4.0%,?,3.6%
CSCC[C@H](NC(=O)[C@H](CC(C)C)NC(=O)CNC(=O)[C@@H]1CCCN1C(=O)[C@H](Cc1ccccc1)NC(=O)[C@H](Cc1ccccc1)NC(=O)[C@H](CC(=O)O)NC(=O)[C@H](Cc1cnc[nH]1)NC(=O)[C@H](CCSC)NC(=O)[C@@H](N)CC(=O)O)C(N)=O,·,·,·,10.8%
N#CCC(=O)Nc1ccc(C(=O)OCC(=O)c2ccc3c(c2)NC(=O)CO3)cc1,-1.3%,0.3%,1.3%,·
CCOC(=O)COc1ccc(CC)cc1C(=O)c1ccn2nc(-c3ccc(C)cc3)cc2n1,?,-4.8%,?,9.7%
COC(=O)c1ccccc1NC(=O)C1CCCCC1C(=O)O (stereo not drawn),-18.1%,28.2µM*,-16.4%,0.0%
N#Cc1c2n(c3c(=O)[nH]cnc13)CCCC2,-1.6%,1.6%,-18.3%,5.2%
SMILES,DT40 TDP1 CPT,ClpP mod,DT40 TDP1 no CPT,TDP1 inh
CCn1cc(C(=O)NCCC(C)C)c(=O)c2cc(F)c(N3CCN(C)CC3)cc21,?,4.2%,?,·
Nc1nc(N)nc(-c2cccc([N+](=O)[O-])c2)n1,-21.5%,-0.8%,?,·
Cc1ccn2c(Nc3ccc(C(C)C)cc3)c(-c3cccnc3)nc2c1,?,-28.1%,?,0.0%
CCOC(=O)c1nc(Nc2ccc(N3CCC(C)CC3)cc2)c2ccccc2n1,7.31µM*,-1.0%,5.8µM*,·
COc1ccc(C(=O)CN2CCN(c3cc(C)nc4ccccc34)CC2)cc1,25.9µM*,-2.3%,29.1µM*,9.6%
COc1ccc(C(=O)NC2CC(C)(C)Cc3c2cnn3-c2ccccc2C)c(OC)c1OC (stereo not drawn),23.1µM*,-1.2%,16.4µM*,0.7%
COc1ccccc1N(C)S(=O)(=O)c1ccc(Cl)c(C(=O)Nc2cccc(C)n2)c1,18.4µM*,·,16.4µM*,-8.5%
Cc1cc(C)nc(N/N=C/c2ccc(Cl)cc2)n1,-14.8%,-2.5%,-0.8%,·
CCN(CC)CCn1c(=O)n(-c2ccc(Cl)cc2)c(=O)c2c3c(sc21)CN(C)CC3,29.1µM*,-21.4%,20.6µM*,·
COc1ccc(-c2nnc(NC(=O)c3ccccc3C)o2)cc1,16.4µM*,0.8%,14.6µM*,·
CC[N+](C)(CC)CCOC(=O)C(O)(c1ccccc1)C1CCCCC1 (stereo not drawn),?,2.2%,?,2.7%
COc1ccc(NC(=O)C2Cc3c(-c4cccc(C(N)=O)c4)ccnc3O2)cc1 (stereo not drawn),5.8µM*,0.9%,3.66µM*,·
Cc1cc(C(=O)CSc2nc3ccc(Cl)cc3[nH]2)c(C)n1Cc1ccco1,20.6µM*,-3.1%,18.4µM*,·
Cc1ccc(S(=O)(=O)/N=C(\N)Nc2nc(C)c3cc(C)c(C)cc3n2)cc1,23.1µM*,-25.3%,?,7.2%
CCOc1ccccc1CNCCNC(=O)c1nonc1N,?,0.7%,25.9µM*!,-2.1%
Cn1c(C=O)c(C#CC(C)(C)O)c2ccccc21,?,-1.7%,?,-4.0%
Cc1ccc(Cn2c(=N)c(C(=O)NCC3CCCO3)cc3c(=O)n4cccc(C)c4nc32)cc1 (stereo not drawn),7.31µM*,4.0%,9.2µM*,4.7%
Cc1ccc(NC(=O)c2ncn(CC(=O)N[C@H](C)c3cccc4ccccc34)n2)cc1C,?,25.0%,?,0.2%[56.1 µM]
COc1cccc(/C=N/NC(=O)CSCC(=O)Nc2ccccc2)c1O,4.47µM*,-4.5%,3.16µM*,3.1%
Clc1ccc(C#Cc2cccnc2)cc1,-20.4%,-1.3%,3.6%,-11.1%
O=C(c1cccc(C(F)(F)F)c1)C1CCCN(C(=O)CCn2cnnn2)C1 (stereo not drawn),2.3%,·,-10.0%,·
CC1CCCC(C)N1C(=O)COC(=O)COc1ccc(C#N)cc1 (stereo not drawn),4.0%,-1.6%,0.5%,-3.6%
COc1ccc(CN2CCCC(Cn3cc(C(=O)N4CCCC4)nn3)C2)c(O)c1 (stereo not drawn),1.1%,·,-5.8%,·
CS(=O)(=O)c1ncc(Cl)c(C(=O)Nc2ccc(OC(F)F)cc2)n1,0.82µM*,·,1.16µM*,·
O=C(CCc1ccc(S(=O)(=O)NCc2ccccc2)cc1)N1CCN(Cc2ccc3c(c2)OCO3)CC1,31.6µM*,0.1%,?,7.3%
COC(=O)[C@H](CC(C)C)NC(=O)CC[C@H]1O[C@@H](n2ccc(=O)[nH]c2=O)[C@H](O)[C@@H]1O,-2.6%,1.8%,-10.7%,·
